About 1,000 (71%) of roughly 1,400 compounds were called active. No rule for the calls is given here. The set was probably picked from earlier hits. The list is a sample of the results. Potency and affinity values are given separately.
Test: blockers of HIV-1 envelope-mediated cell-cell fusion – cherry-pick, dose response (AID 652057)
Conditions: HeLa-JRFL Env/CEM21 cell fusion, luciferase; series mostly up to 35 µM; activity change, negative = inhibition: at the top concentration

Activity change, negative = inhibition, inactive:
COc1ccc(/C=C/c2nc(S(=O)(=O)c3ccccc3)c(NCCCN(C)C)o2)cc1OC -16.3% [at 16 µM]
CC(C)(C)c1ccc(-n2ncc3c2CCCC3NC(=O)CN2CCCC2=O)cc1 (stereo not given) -6.82%
C[C@H]1CN([C@@H](C)CO)C(=O)c2cc(NS(=O)(=O)c3ccc(F)cc3)ccc2O[C@H]1CN(C)S(=O)(=O)c1ccc(F)cc1 12.1%
Cc1noc(C)c1S(=O)(=O)N(C)C[C@H]1Oc2ccc(NC(=O)Nc3ccccc3)cc2CC(=O)N([C@H](C)CO)C[C@H]1C 2.68%
Cc1ccc(OCCN2CCN(c3ncnc4sc(C)c(C)c34)CC2)cc1 -25.9%
Nc1ccc(S(=O)(=O)c2ccc(N3CCOCC3)c(N)c2)cc1 -0.63%
COC(=O)C1CCN(C(=O)COC(=O)c2cc(S(=O)(=O)N3CCOCC3)ccc2C)CC1 -2.73%
Cc1onc(-c2ccccc2)c1C(=O)OCCOc1cccc(Cl)c1 -2.52%
CN(C)CC(=O)Nc1ccc2c(c1)[C@H]1C[C@H](CC(=O)NCc3cccc(F)c3)O[C@@H](CO)[C@H]1O2 7.88%
O=C(C[C@@H]1CC[C@@H](NC(=O)c2ccncc2)[C@H](CO)O1)NCCc1ccncc1 6.53%
O=C(O)C[C@@H]1CC[C@@H](NC(=O)c2ccncc2)[C@H](CO)O1 10.2%
Cc1ccccc1S(=O)(=O)NC(=O)C1(C)CCN1C(=O)CCc1ccc(Cl)cc1Cl (stereo not given) 4.53%
O=C(c1cccc(S(=O)(=O)N2CCN(c3ccccc3)CC2)c1)N1CCCC(C(F)(F)F)C1 (stereo not given) -16.8%
Cn1cc(S(=O)(=O)N2CCOCC2)cc1C(=O)Nc1cccc(Cl)c1 -2.31%
COc1cccc(S(=O)(=O)N2CC3(CN(C(=O)Nc4cccc(F)c4)[C@H](CO)c4[nH]c5cc(OC)ccc5c43)C2)c1 31.9% [at 16 µM]
O=C(Nc1cccc(F)c1)N[C@H]1CC[C@@H](CCNS(=O)(=O)c2cccc(Cl)c2)O[C@H]1CO 10.6%
O=C(Nc1cccc(F)c1)N[C@@H]1CC[C@H](CCNS(=O)(=O)c2cccc(Cl)c2)O[C@H]1CO -2.87%
CC(C)OCCCn1c(=S)[nH]c2ccc(N3CCOCC3)cc2c1=O -19.3%
Cn1cccc1C(=O)OCC(=O)NCCc1ccc(S(N)(=O)=O)cc1 -3.08%
CN(C)CC(=O)Nc1ccc2c(c1)[C@H]1C[C@@H](CC(=O)NCCc3ccccc3)O[C@H](CO)[C@H]1O2 -6.39% [at 30 µM]
O=C(Nc1nc(-c2ccc3c(c2)OCO3)cs1)c1ccncc1 19.8%
CC1Cc2cc(-c3csc(NC(=O)Cc4cccs4)n3)ccc2N1S(C)(=O)=O (stereo not given) 3.57%
CS(=O)(=O)N1CCN(c2ccccc2NC(=O)C(c2ccccc2)c2ccccc2)CC1 -35.7%
CCCNC(=O)C[C@H]1C[C@H]2c3cc(NC(=O)CN(C)C)ccc3O[C@H]2[C@H](CO)O1 -3.46%
Clc1ccc(OCCN2CCN(c3ncnc4sccc34)CC2)cc1 -19%
c1csc(-c2csc3ncnc(NCCCN4CCOCC4)c23)c1 -29.8%
Cc1cccc(C)c1NC(=O)N1CCN(c2nc3ccccc3s2)CC1 -9.77%
C[C@@H]1CN([C@H](C)CO)C(=O)c2cc(NC(=O)Nc3ccccc3)ccc2O[C@@H]1CN(C)S(=O)(=O)c1ccccc1 47.9%
Cc1nnc(SC(=O)N2c3ccccc3Sc3ccccc32)s1 119%
Cc1ccc(S(=O)(=O)N(C)C[C@@H]2Oc3cc(C#CC4CCCC4)ccc3S(=O)(=O)N([C@H](C)CO)C[C@H]2C)cc1 -29.5%
O=C(C[C@H]1C[C@H]2c3cc(NC(=O)Cc4ccncc4)ccc3O[C@H]2[C@@H](CO)O1)NCc1ccncc1 -10.2%
O=C(C[C@@H]1C[C@H]2c3cc(NC(=O)NC4CCCCC4)ccc3O[C@H]2[C@@H](CO)O1)NCc1ccncc1 11.5%
O=C(NNC(=O)C(c1ccccc1)c1ccccc1)c1ccccn1 -5.19%
O=C(COC(=O)c1ncc(Cl)c(Cl)c1Cl)NCc1cccs1 -16.5%
CN(Cc1cccs1)c1ncnc2sccc12 -2.6%
COc1ccc(-c2cn3c(C)c(C(=O)Nc4cccc(NC(C)=O)c4)sc3n2)cc1 13% [at 16 µM]
O=C1COc2ccc(-c3csc(=Nc4ccc(OC(F)F)cc4)n3CC3CCCO3)cc2N1 (stereo not given) -33%
CCc1ccc(-c2nc(CN3CCC(C(=O)NCCc4ccc(OC)c(OC)c4)CC3)c(C)o2)cc1 15.1%
CC(NNC(=S)N1CCCCCC1)c1ccc2ccccc2n1 (stereo not given) -25.8%
CCN1C(=O)[C@H]2[C@@H](c3ccc(C(F)(F)F)cc3)N[C@]3(CCCN(Cc4ccccc4)C3=O)[C@H]2C1=O -5.82%
O=C(Cn1ncc2c(=O)oc3ccccc3c21)N1CCC(N2CCCCC2)CC1 -4.21%
COc1ccc(CCNC(=O)C2CCCN(Cc3nc(-c4cccc(Cl)c4)oc3C)C2)cc1OC (stereo not given) -27.2%
C[C@@H]1CN([C@H](C)CO)C(=O)c2cccc(NC(=O)c3cnccn3)c2O[C@H]1CN(C)Cc1ccccc1 -21.7%
C[C@@H]1CN([C@H](C)CO)C(=O)c2cccc(NC(=O)c3ccncc3)c2O[C@@H]1CN(C)Cc1ccc(C(=O)O)cc1 5.08%
CCCNC(=O)C[C@@H]1C[C@H]2c3cc(NC(=O)Cc4ccncc4)ccc3O[C@H]2[C@H](CO)O1 45%
COC(=O)c1ccc(C(=O)NC2CCCc3c2cnn3-c2ccc(C)c(C)c2)cc1 (stereo not given) 66.7%
COc1ccccc1N1CCN(Cc2ccc(O)c3ncccc23)CC1 30%
CC1CCCN(C(=O)c2ccc(S(=O)(=O)N3CCC(c4nc5ccccc5s4)CC3)cc2)C1 (stereo not given) -13.8%
O=C(Nc1ccc(S(=O)(=O)N2CCN(Cc3ccccc3)CC2)cc1)c1cnccn1 -11.9%
COc1cccc(S(=O)(=O)N[C@@H]2CC[C@H](CCN)O[C@H]2CO)c1 0.746%
COc1ccc(S(=O)(=O)N[C@@H]2C=C[C@H](CC(=O)N3CCC(Cc4ccccc4)CC3)O[C@@H]2CO)cc1 -5.81%
COc1cccc(S(=O)(=O)N[C@H]2CC[C@@H](CCN)O[C@@H]2CO)c1 30.6% [at 16 µM]
O=C(Cc1ccccc1)N[C@@H]1C=C[C@H](CC(=O)N2CCCCC2)O[C@@H]1CO 6.07%
CCCCCn1c(=O)[nH]c2cc(C(=O)N3CCN(Cc4ccc5c(c4)OCO5)CC3)ccc2c1=O -30.3% [at 16 µM]
CCc1cnc(N2[C@H](C#N)[C@H](c3ccc(C#Cc4ccccc4F)cc3)[C@H]2CO)s1 -25%
